Results from PubChem BioAssay AID1159580 (chemical genetic matrix, 2015).
Among all 5,500 compounds or so, about 2,000 (36%) were called active. About 18% were inconclusive and are not listed. No stated cut-off is given here; in the data, active means normalized growth mostly below about 0.91 (no sharp cut-off); inconclusive means no clear call, values can overlap the other calls; inactive means mostly above about 0.92. The list shows a part of the results.

Experiment: chemical genetic growth profiling, strain panel (AID 1159580);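 further: tested at 20 µM; growth read once vehicle control cultures reached saturation at 30 °C; 1 = growth at the plate median or of vehicle wells; lower values mean less growth of the strain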
Conditions: growth OD

Measured: normalized growth

COc1cc2c(cc1OC)C(=O)c1ccc(OC)c(OC)c1OCC(=O)C2
inactive: S. cerevisiae deletion strains, locus YAL013W, strain DEP1, hits give low values 1.01 | S. cerevisiae deletion strains, locus YBR021W, strain FUR4, hits give low values 1.08 | S. cerevisiae deletion strains, locus YBR229C, strain ROT2, hits give low values 1.01 | S. cerevisiae deletion strains, locus YCL029C, strain bik1, hits give low values 1.01 | S. cerevisiae deletion strains, locus YDL035C, strain GPR1, hits give low values 1.05 | S. cerevisiae deletion strains, locus YDL074C, strain BRE1, hits give low values 1.05 | S. cerevisiae deletion strains, locus YDL101C, strain DUN1, hits give low values 0.993 | S. cerevisiae deletion strains, locus YDL185W, strain tfp1, hits give low values 0.982 | S. cerevisiae deletion strains, locus YDL192W, strain arf1, hits give low values 1.04 | S. cerevisiae deletion strains, locus YDR101C, strain arx1, hits give low values 1.06 | S. cerevisiae deletion strains, locus YDR162C, strain NBP2, hits give low values 1.04 | S. cerevisiae deletion strains, locus YDR318W, strain mcm21, hits give low values 1.01 | S. cerevisiae deletion strains, locus YDR388W, hits give low values 1.01 | S. cerevisiae deletion strains, locus YDR502C, strain sam2, hits give low values 0.991 | S. cerevisiae deletion strains, locus YEL061C, strain CIN8, hits give low values 1.01 | S. cerevisiae deletion strains, locus YER110C, hits give low values 1.01 | S. cerevisiae deletion strains, locus YER155C, strain BEM2, hits give low values 0.992 | S. cerevisiae deletion strains, locus YER167W, strain BCK2, hits give low values 0.995 | S. cerevisiae deletion strains, locus YGL078C, strain dbp3, hits give low values 0.963 | S. cerevisiae deletion strains, locus YGL086W, strain mad1, hits give low values 1.02 | S. cerevisiae deletion strains, locus YGL248W, strain PDE1, hits give low values 0.994 | S. cerevisiae deletion strains, locus YGR078C, strain PAC10, hits give low values 1.02 | S. cerevisiae deletion strains, locus YGR135W, strain pre9, hits give low values 0.968 | S. cerevisiae deletion strains, locus YGR252W, strain gcn5, hits give low values 1.05 | S. cerevisiae deletion strains, locus YHR030C, strain SLT2, hits give low values 1 | S. cerevisiae deletion strains, locus YHR079C, strain IRE1 (second series), hits give low values 1 | S. cerevisiae deletion strains, locus YHR094C, strain hxt1, hits give low values 0.991 | S. cerevisiae deletion strains, locus YHR129C, strain ARP1, hits give low values 1 | S. cerevisiae deletion strains, locus YHR200W, strain rpn10, hits give low values 1.02 | S. cerevisiae deletion strains, locus YIL066C, strain RNR3, hits give low values 1.01 | S. cerevisiae deletion strains, locus YIL073C, strain SPO22, hits give low values 0.954 | S. cerevisiae deletion strains, locus YIL125W, strain kgd1, hits give low values 1.01 | S. cerevisiae deletion strains, locus YIR030C, strain dcg1, hits give low values 1 | S. cerevisiae deletion strains, locus YJL095W, strain BCK1, hits give low values 1.01 | S. cerevisiae deletion strains, locus YJL134W, strain LCB3, hits give low values 1.01 | S. cerevisiae deletion strains, locus YJL168C, strain set2, hits give low values 1 | S. cerevisiae deletion strains, locus YJL187C, strain SWE1 (second series), hits give low values 1.01 | S. cerevisiae deletion strains, locus YJR043C, strain POL32, hits give low values 1.09 | S. cerevisiae deletion strains, locus YJR075W, strain HOC1, hits give low values 0.997 | S. cerevisiae deletion strains, locus YKL009W, strain mrt4, hits give low values 1.01 | S. cerevisiae deletion strains, locus YKL068W, hits give low values 0.988 | S. cerevisiae deletion strains, locus YKL085W, strain MDH1 (second series), hits give low values 0.962 | S. cerevisiae deletion strains, locus YKL085W, strain MDH1, hits give low values 0.962 | S. cerevisiae deletion strains, locus YKR001C, strain vps1, hits give low values 1 | S. cerevisiae deletion strains, locus YLR039C, strain RIC1, hits give low values 1.03 | S. cerevisiae deletion strains, locus YLR058C, strain SHM2, hits give low values 1.01 | S. cerevisiae deletion strains, locus YLR102C, strain apc9, hits give low values 1.01 | S. cerevisiae deletion strains, locus YLR262C, strain YPT6, hits give low values 1 | S. cerevisiae deletion strains, locus YLR268W, strain sec22, hits give low values 1 | S. cerevisiae deletion strains, locus YLR330W, strain CHS5, hits give low values 1 | S. cerevisiae deletion strains, locus YLR342W, strain FKS1 (second series), hits give low values 1.13 | S. cerevisiae deletion strains, locus YLR371W, strain rom2, hits give low values 0.984 | S. cerevisiae deletion strains, locus YLR418C, strain cdc73, hits give low values 1.01 | S. cerevisiae deletion strains, locus YML016C, strain PPZ1, hits give low values 1.01 | S. cerevisiae deletion strains, locus YML032C, strain rad52, hits give low values 1.03 | S. cerevisiae deletion strains, locus YML124C, strain tub3, hits give low values 0.983 | S. cerevisiae deletion strains, locus YMR078C, strain ctf18, hits give low values 1 | S. cerevisiae deletion strains, locus YMR223W, strain ubp8, hits give low values 1.01 | S. cerevisiae deletion strains, locus YMR263W, strain SAP30, hits give low values 0.993 | S. cerevisiae deletion strains, locus YMR307W, strain GAS1, hits give low values 1.2 | S. cerevisiae deletion strains, locus YNL067W, strain RPL9B, hits give low values 0.976 | S. cerevisiae deletion strains, locus YNL233W, strain BNI4, hits give low values 1.01 | S. cerevisiae deletion strains, locus YNL250W, strain rad50, hits give low values 0.936 | S. cerevisiae deletion strains, locus YNL271C, strain bni1, hits give low values 0.976 | S. cerevisiae deletion strains, locus YNL298W, strain CLA4, hits give low values 1 | S. cerevisiae deletion strains, locus YNL307C, strain MCK1, hits give low values 0.988 | S. cerevisiae deletion strains, locus YNR052C, strain pop2, hits give low values 0.996 | S. cerevisiae deletion strains, locus YOL006C, strain TOP1, hits give low values 1.27 | S. cerevisiae deletion strains, locus YOL012C, strain htz1 0.675 | S. cerevisiae deletion strains, locus YOL147C, strain pex11, hits give low values 1.01 | S. cerevisiae deletion strains, locus YOR061W, strain CKA2, hits give low values 1.02 | S. cerevisiae deletion strains, locus YOR069W, strain VPS5, hits give low values 1 | S. cerevisiae deletion strains, locus YOR136W, strain idh2, hits give low values 1 | S. cerevisiae deletion strains, locus YOR144C, strain elg1, hits give low values 1 | S. cerevisiae deletion strains, locus YOR184W, strain ser1, hits give low values 1.07 | S. cerevisiae deletion strains, locus YOR316C, strain cot1, hits give low values 0.99 | S. cerevisiae deletion strains, locus YPL055C, strain LGE1, hits give low values 1.09 | S. cerevisiae deletion strains, locus YPR119W, strain clb2, hits give low values 0.977 | S. cerevisiae deletion strains, locus YPR141C, strain kar3, hits give low values 0.972 | S. cerevisiae deletion strains, locus YPR163C, strain tif3, hits give low values 0.999 | S. cerevisiae deletion strains, locus YPR167C, strain met16, hits give low values 0.99 | S. cerevisiae deletion strains, strain wtn01, hits give low values 1.04 | S. cerevisiae strains, strain wild type, hits give low values 1.04
